Results published in PubChem BioAssay (NCATS).
“And” between values parts separate entries of the source, which are not always exact repeats. Equal values may be shown once. Records with an inconclusive call do not appear. Where a call stands in place of a potency, no number is given. A number with no mark means an inactive call. The source made the active and inactive calls. Calls come from the whole dose curve; as a rule, active = well fitted curve in the direction sought with a large enough effect; inconclusive = small, poorly fitted or top-dose-only effect, or another doubt; inactive = no such curve, though single readings can be large; an effect the other way counts as inactive or inconclusive.

Legend:
[1] = Viability qHTS for spleen associated tyrosine kinase inhibitor (SYKi) naive MV4-11 cells (AID 1963823); note: nearly all actives have a fitted effect of over 40% in size
Method in brief: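 Cells: MV4-11, SYK inhibitor naive, 500 per well. Treatment: library compounds, 72 hr, 37 C, 5% CO2. Read-out: CellTiter-Glo luminescence after 10 min RT.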

[2] = Cellular viability qHTS for adrenocortical cancer (ACC) cell line SW-13 (AID 1963989); details: SW-13 ACC cells viability, CellTiter-Glo, 48 h; activity (max response): hits give low values; note: nearly all actives have a fitted effect of over 65% in size;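 for activity (max response): cells grown in serum-free medium with ITS supplement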
Method in brief: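 Viability was read as CellTiter-Glo luminescence after 48 h compound treatment (up to 46 uM final) of SW-13 cells grown serum-free; titration curves were fit with a four-parameter logistic model to give IC50 and efficacy.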

[3] = Cellular viability qHTS for adrenocortical cancer (ACC) cell line NCI-H295R (AID 1963990); note: nearly all actives have a fitted effect of over 60% in size
Method in brief: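 CellTiter-Glo ATP luminescence, read 48 h after compound addition, measured viability of NCI-H295R adrenocortical cells grown serum-free with ITS. Final concentrations spanned up to 46 uM. Data normalized to DMSO and doxorubicin, fitted for IC50 and maximal response.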
Potency is the fitted concentration of half-maximal effect.

Structure (SMILES)	Potency [1]	activity (max response) [2]	Potency [3]	Potency [2]
C=C[C@H]1CN2CC[C@H]1C[C@@H]2[C@@H](O)c1ccnc2ccc(OC)cc12	inactive	6.85%	inactive	–
Nc1ccc(/C=C/C(=O)NCc2cc3cc(-c4ccc(C(=O)N5CCC(F)(F)CC5)cc4)cc(-c4ccc(F)cc4)c3o2)cn1	148 nM (active) and 184 nM (active)	–	1 µM (active)	1.12 µM (active)
CC(C)=CCC[C@@](C)(O)[C@H]1CC=C(C)CC1	inactive	18.9%	inactive	–
CC(=O)N1CCN(c2ccc(O)cc2)CC1	inactive	7.26%	inactive	–
CC(=O)O/N=C1\C(=O)N(Cc2cc(Cl)ccc2Cl)c2ccc(Cl)cc21	5.9 µM (active)	-2.12%	0.562 µM (active)	–
CC(=O)Oc1cc(C(C)C)c(OCCN(C)C)cc1C	0.0011 µM (active)	12.6%	inactive	–
O=C(CCCN1CC=C(n2c(=O)[nH]c3ccccc32)CC1)c1ccc(F)cc1	inactive	-10.3%	inactive	–
COc1ccc(CCN(C)CCCN2CCc3cc(OC)c(OC)cc3CC2=O)cc1OC	inactive	5.36%	–	–
[2H]c1nc(C)nc([2H])c1-c1cc(NC[C@@H](C)c2cccc3c(C(=O)NC)ccnc23)ncn1	inactive	14.2%	inactive	–
O=C(O)CCCc1ccccc1	inactive	16.4%	inactive	–
CC(C)[C@@H]1CC[C@@H](C)CC1=O	inactive	11.9%	inactive	–
CNC(=O)c1ccccc1Nc1nc(Nc2ccc3c(c2OC)CCC[C@@H](N2CCN(CCO)CC2)C3)ncc1Cl	0.366 µM (active)	–	2.82 µM (active)	15.8 µM (active)
O=[N+]([O-])c1ccc(O)c2ncccc12	2.99 µM (active) and 4.68 µM (active)	–	411 nM (active) and 2.82 µM (active)	2.91 µM (active) and 10 µM (active)
CN1CCC[C@@H]1Cc1c[nH]c2ccc(CCS(=O)(=O)c3ccccc3)cc12	inactive	-0.887%	inactive	–
COCc1c(C(C)C)nc(C(C)C)c(/C=C/[C@@H](O)C[C@@H](O)CC(=O)O)c1-c1ccc(F)cc1	0.168 µM (active)	–	1.16 µM (active)	2.59 µM (active)
COc1cc2c(Oc3ccc4[nH]c(C)cc4c3F)ccnc2cc1OCC1(N)CC1	4.17 µM (active)	–	10 µM (active)	11.2 µM (active)
CCC1C(=O)OCC1Cc1cncn1C (stereo unspecified)	inactive	6.41%	inactive	–
Cc1c(F)cccc1NC(=O)Nc1ccc(Cl)c(S(=O)(=O)[C@H]2CCCNC2)c1O	inactive	-7.46%	inactive	–
O=C(O)CN1C(=O)c2cccc3cccc(c23)C1=O	inactive	-3.53%	inactive	–
Cc1ncc(CO)c(CN)c1O	inactive	7.61%	inactive	–
O=C([O-])C[O-].[Pt+2]	inactive	-1.3%	inactive	–
Oc1cccc2[nH]ccc12	5.31 µM (active)	11.5%	inactive	–

Structure (SMILES)	Potency [1]	activity (max response) [2]	Potency [3]	Potency [2]
C=C1CCC[C@]2(C)C=C3OC(=O)C(C)=C3C[C@@H]12	inactive	-6.22%	inactive	–
CC(CCc1ccc2c(c1)OCO2)NN (stereo unspecified)	inactive	9.04%	inactive	–
COc1cc2c(cc1OCCCN1CCCC1)N=C(N)C21CCC1	inactive	-9.17%	inactive	–
C[C@H](CCC(=O)O)[C@H]1CC[C@H]2[C@@H]3[C@H](O)C[C@@H]4C[C@H](O)CC[C@]4(C)[C@H]3CC[C@]12C	inactive	-16.1%	inactive	–
Cc1nnc(C(C)C)n1C1CC2CCC(C1)N2CCC(NC(=O)C1CCC(F)(F)CC1)c1ccccc1 (stereo unspecified)	inactive	-4.92%	inactive	–
CN(C)CCCN1c2ccccc2Sc2ccc(Cl)cc21	10.6 µM (active)	–	18.4 µM (active)	14.6 µM (active)
CCN1CCC[C@H]1CNC(=O)c1c(OC)ccc(Br)c1OC	6.68 µM (active)	-0.795%	inactive	–
CCC(C)(CN(C)C)OC(=O)c1ccccc1 (stereo unspecified)	inactive	-1.44%	inactive	–
CN(C)C(N)=NC(=N)N	inactive	1.52%	inactive	–
CN1C(N)=N[C@](C)(c2cc(NC(=O)c3ccc(F)cn3)ccc2F)CS1(=O)=O	inactive	-4.84%	inactive	–
CC[C@H]1OC(=O)[C@H](C)[C@@H](O[C@H]2C[C@@](C)(OC)[C@@H](O)[C@H](C)O2)[C@H](C)[C@@H](O[C@@H]2O[C@H](C)C[C@H](N(C)C)[C@H]2O)[C@](C)(O)C[C@@H](C)C(=O)[C@H](C)[C@@H](O)[C@]1(C)O	inactive	4.41%	inactive	–
COc1ccc(C(=O)C2CCN(CC(=O)N(Cc3nc4c(c(=O)[nH]3)COCC4)CC3CC3)CC2)cc1	inactive	0.295%	inactive	–
CC(C)(O)c1coc(S(=O)(=O)NC(=O)Nc2c3c(cc4c2CCC4)CCC3)c1	inactive	5.8%	inactive	–
C[C@@H](O)[C@H]1C(=O)N2C(C(=O)O)=C(S[C@@H]3CN[C@H](CNS(N)(=O)=O)C3)[C@H](C)[C@H]12	inactive	7.35%	inactive	–
CCN(CC)C(=O)Cc1csc(NS(=O)(=O)c2cccc(Cl)c2C)n1	inactive	-19.2%	inactive	–
COc1ccc(CNC(=O)Nc2ncc([N+](=O)[O-])s2)cc1	9.34 µM (active)	–	28.2 µM (active)	25.1 µM (active)
CCNCCc1ccc(CN(CC)c2cc(OC)ccc2[C@@H]2CCc3cc(O)ccc3C2)cc1	2.35 µM (active)	–	3.98 µM (active)	6.31 µM (active)
CCCCCCCCCCCCSCCOCCO	inactive	-3.34%	inactive	–
Nc1ccc(S(=O)(=O)NC(=O)c2ccccc2)cc1	inactive	4.69%	inactive	–
O=C(O)CCn1c2c(c3ccccc31)C[C@H](NS(=O)(=O)c1ccc(F)cc1)CC2	inactive	-2.29% and -2.36%	inactive	–
CC(=NNC(=O)c1cccc(S(=O)(=O)N2CCOCC2)c1)c1cc(Cl)ccc1O	0.742 µM (active)	–	4.47 µM (active)	3.55 µM (active)
O=C(C[C@@H]1C/C=C\CCC(=O)O[C@H](c2ccccc2)CNC1=O)NCc1ccc(Cl)cc1	4.68 µM (active)	11.5%	inactive	–

Structure (SMILES)	Potency [1]	activity (max response) [2]	Potency [3]	Potency [2]
CC/C=C(\C(=O)N[C@@H]1C(=O)N2C(C(=O)OCOC(=O)C(C)(C)C)=C(COC(N)=O)CS[C@H]12)c1csc(N)n1	inactive	13.8%	inactive	–
CSC[C@H]1CN(Cc2c[nH]c3c(N)ncnc23)C[C@@H]1O	inactive	-14.7%	inactive	–
O=C1Cc2cc(Cl)ccc2N1	inactive	11.1%	inactive	–
CCCCC(CC)COC(=O)c1ccc(N(C)C)cc1 (stereo unspecified)	inactive	-4.79%	inactive	–
CC(C)=CCC/C(C)=C/CO	inactive	10%	inactive	–
CN1[C@@H]2CC(OC(=O)[C@H](CO)c3ccccc3)C[C@H]1[C@@H]1O[C@@H]12 (stereo partly specified)	inactive	1.78%	inactive	–
CCN(CC)CC(=O)OCC(=O)[C@@]1(O)CC[C@H]2[C@@H]3CCC4=CC(=O)CC[C@]4(C)[C@H]3[C@@H](O)C[C@@]21C	inactive	11.9%	inactive	–
C[C@@H](Oc1ccc2[nH]nc(/C=C/c3cnn(CCO)c3)c2c1)c1c(Cl)cncc1Cl	0.0235 µM (active)	–	5.01 µM (active)	3.98 µM (active)
Cc1ccc(S(=O)(=O)NC(=O)NC2CCCCCCC2)cc1	inactive	11.9%	inactive	–
CC(=O)OCC(=O)[C@@]1(O)CC[C@H]2[C@@H]3CCC4=CC(=O)C=C[C@]4(C)[C@H]3[C@@H](O)C[C@@]21C	inactive	1.48% and -12.4%	inactive	–
COC(=O)CCCCC(CCSS/C(CCO)=C(\C)N(C=O)Cc1cnc(C)nc1N)SC(C)=O (stereo unspecified)	inactive	8.22%	inactive	–
CCOC(=O)Oc1ccc(CCNC(=O)[C@H](CCSC)NC(C)=O)cc1OC(=O)OCC	inactive	3.57%	inactive	–
COc1ccc(-c2cc(=S)ss2)cc1	inactive	-5.69%	inactive	–
NC(N)=Nc1nc(CSCC/C(N)=N/S(N)(=O)=O)cs1	inactive	9.53%	inactive	–
CCO[C@@H]1OC(=O)C[C@@H]1NC(=O)[C@@H]1CCCN1C(=O)[C@@H](NC(=O)c1ccc(N)c(Cl)c1)C(C)(C)C	inactive	-11.3%	inactive	–
O=C(O)CC(C(=O)O)n1c(O)c(C2=c3cc(Br)ccc3=NC2=O)sc1=S (stereo unspecified)	inactive	-4.1%	inactive	–
CCN(CC)CCCC[C@H](NC(=O)[C@H](CC(C)C)NC(=O)[C@H](C)NC(=O)[C@H](Cc1ccccc1)NC(=O)c1ccc(C(C)(C)C)cc1)C(=O)N[C@@H](CO)C(=O)OC	inactive	-29.2%	inactive	–
OCc1ccc(Cl)cc1Cl	0.0067 µM (active)	-2%	inactive	–
O=C1CN(/N=C/c2ccc([N+](=O)[O-])o2)C(=O)N1	inactive	-20.9%	18.4 µM (active)	–
CCOC(=O)[C@H](CCc1ccccc1)N[C@@H](C)C(=O)N1Cc2cc(OC)c(OC)cc2C[C@H]1C(=O)O	inactive	2.85%	inactive	–
